Measured values as given in paper PMC5540273 (PLoS ONE, 2017).

Key:
Settings in all cases: concentration: 1 μM, replicates: in singlicate; n = 1
[1] = test system: QSK
[2] = test system: RAF1
[3] = test system: RET
[4] = test system: RIOK1
[5] = test system: RIOK2
[6] = test system: RIOK3
[7] = test system: RIPK1
[8] = test system: RIPK2
[9] = test system: RIPK4
[10] = test system: RIPK5
[11] = test system: ROCK1
[12] = test system: ROCK2
[13] = test system: ROS1
[14] = test system: RPS6KA4(Kin.Dom.1-N-terminal)
[15] = test system: RPS6KA4(Kin.Dom.2-C-terminal)
[16] = test system: RPS6KA5(Kin.Dom.1-N-terminal)
[17] = test system: RPS6KA5(Kin.Dom.2-C-terminal)
[18] = test system: T1, RSK1(Kin.Dom.1-N-terminal)
T1 construct: gene RPS6KA1

[19] = test system: T2, RSK1(Kin.Dom.2-C-terminal)
T2 construct: gene RPS6KA1

[20] = test system: T3, RSK2(Kin.Dom.1-N-terminal)
T3 construct: gene RPS6KA3
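Note: KINOMEscan kinase panel screen.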

SMILES	%Inh [1] [%]	%Inh [2] [%]	%Inh [3] [%]	%Inh [4] [%]	%Inh [5] [%]	%Inh [6] [%]	%Inh [7] [%]	%Inh [8] [%]	%Inh [9] [%]	%Inh [10] [%]	%Inh [11] [%]	%Inh [12] [%]	%Inh [13] [%]	%Inh [14] [%]	%Inh [15] [%]	%Inh [16] [%]	%Inh [17] [%]	%Inh [18] [%]	%Inh [19] [%]	%Inh [20] [%]
Cc1cccc(-c2cc(Nc3ccncc3)c3ccccc3n2)n1 [GSK223675]	0	6	0	19	0	29	0	6	21	6	0	0	0	0	0	5	100	30	35	0
O=C(Nc1n[nH]c2nc(-c3nccs3)c(Br)cc12)C1CC1 [SB-742251]	19	8	12	30	0	29	15	10	17	0	36	24	0	0	0	0	11	9	0	11
COc1cc2ncn(-c3cc(OCC4CCCO4)c(C(N)=O)s3)c2cc1OC (stereo not shown) [GSK204607]	0	0	0	77	0	94.5	5	7	0	0	0	0	8	0	3	9	8	13	0	0
Cc1cc(NCC(c2ccccc2)c2ccccc2)nc(NCc2ccc(C(F)(F)F)cc2)n1 [GW497681]	0	18	0	22	0	9	0	9	0	0	0	23	0	0	0	0	1	0	6	0
Cn1cncc1-c1ccc2ncnc(Nc3ccc(OCc4ccccc4)cc3)c2c1 [GW320571]	16	13	0	32	26	15	18	93.1	0	0	3	17	9	13	0	28	0	0	0	18
CN(C)CCN(C)C(=O)c1cc(-c2ccncc2)c(-c2ccc(Cl)c(O)c2)o1.Cl.Cl [SB-710397]	0	87	24	37	0	0	0	59	14	0	26	17	0	13	0	10	2	25	25	8
O=C(O)COc1ncnc2cc(-c3ccc4[nH]ncc4c3)sc12	0	1	11	0	16	0	0	0	30	6	27	61	3	15	17	0	0	21	34	13
NC(=O)c1nnc2ccccc2c1N	22	19	8	64	44	57	0	0	45	0	0	7	0	21	30	6	21	31	0	33
CC1=C(C(=O)Nc2cc3cn[nH]c3cc2F)C(c2ccc(C(F)(F)F)cc2)CC(=O)N1 (stereo not shown) [GSK429286]	14	5	44	34	23	0	0	12	13	1	99.1	98.2	0	16	0	0	0	5	18	19
Cc1cccc(-c2nc(-c3ccc(S(C)(=O)=O)cc3)sc2-c2ccnc(NCCc3ccccc3)c2)c1	0	93.4	30	17	15	18	3	6	0	0	0	0	0	5	2	18	0	0	8	0
O=S(=O)(c1ccc(-c2ccnc3[nH]ccc23)cc1)N1CCCC1 [GSK846226]	0	0	7	86	85	89	8	5	8	16	81	82	12	5	56	8	76	8	54	18
